Laboratory results published in PubChem BioAssay AID463173 (ICCB-Longwood Screening Facility, Harvard Medical School, 2010).
Hit rate of the full screen: of about 52,000 compounds, about 4,300 (8.3%) were called active. Rule as the data show it: active = survival mostly below about 52% (no sharp cut-off); inactive = mostly above about 56%. Many of the other results were omitted from the sample, so actives are more common in it than they were.

System: DeltatarO mutant
Test: S. aureus survival, RN4220 and DeltatarO strains – OD600, teichoic acid synthesis inhibitors, primary screen (AID 463173)
Conditions: S. aureus RN4220 wild type/DeltatarO growth, OD600, 18 h, stronger effect = lower value, screened at 18.75 µg/mL (by protocol)

Row | SMILES | survival
1 | COc1ccc(C(=O)CC2(O)C(=O)N(Cc3cccc(C(F)(F)F)c3)c3ccccc32)cc1 (stereo unspecified) | 33% (active)
2 | CCOC(=O)CCc1c(C)nc2cc(-c3cc(OC)cc(OC)c3)[nH]n2c1=O | 90% (inactive)
3 | CCOc1ccc(-c2ccc(NS(=O)(=O)c3cc(C)ccc3OC)cc2)nn1 | 86% (inactive)
4 | COCCNC(=O)CSc1cn(CC(=O)N2CCCCCC2)c2ccccc12 | 73% (inactive)
5 | O=C(Cn1c(C(=O)N(Cc2ccco2)CC2CCCO2)cc2sccc21)c1ccccc1 (stereo unspecified) | 68% (active)
6 | CCc1ccc(Nc2nc3ccccc3nc2NS(=O)(=O)c2ccccc2)cc1 | 28% (active)
7 | O=C(NCc1ccco1)c1ccc2c(c1)N(Cc1cccc(Cl)c1)C(=O)c1ccccc1S2(=O)=O | 46% (active)
8 | COc1ccc2c(c1)Cc1sc(NC(=O)c3cccc(F)c3)nc1-2 | 67% (inactive)
9 | CCCN1CCN(CCCNC(=O)c2ccc3c(c2)sc2nc(-c4ccc(C)cc4)cn23)CC1 | 18% (active)
10 | Cc1nc2nc(NC(=O)c3ccc(F)cc3)[nH]n2c(=O)c1Cc1ccccc1 | 101% (inactive)
11 | CC(=O)c1ccc(NC(=O)c2ccc(NC(=O)CCS(=O)(=O)c3cccs3)cc2)cc1 | 69% (inactive)
12 | COc1ccc(CC(=O)Nc2ccc(-c3nc4ccccc4s3)c(C)c2)cc1 | 69% (inactive)
13 | CC(C)(C)C(=O)C1C2C3COC(O3)C(=O)C2C2C=Cc3ccccc3N21 (stereo unspecified) | 124% (inactive)
14 | CCc1ccc2oc(C(=O)N(Cc3cccc(Cl)c3)Cc3ccco3)c(C)c2c1 | 53% (inactive)
15 | COc1ccc(-c2cn3nc(N4CCCC(C(=O)Nc5cc(C)ccc5C)C4)sc3n2)cc1 (stereo unspecified) | 76% (inactive)
16 | CCn1c(=O)c2cc(C(=O)Nc3cc(F)ccc3F)sc2c2ccccc21 | 96% (inactive)
17 | CCN(CC)C(=O)CSc1nc(-c2ccccc2F)nc2c1Cc1c(CO)cnc(C)c1O2 | 101% (inactive)
18 | COc1ccc(-c2cc(C(F)(F)F)nc(SCC(=O)NCC(C)C)n2)cc1OC | 137% (inactive)
19 | COc1ccc(C)cc1NC(=O)c1cc(S(=O)(=O)NCCC2=CCCCC2)ccc1F | 105% (inactive)
20 | Cc1cccc(C)c1Nc1c(-c2ccsc2)nc2ccc(Cl)cn12 | 80% (inactive)
21 | CCCNC(=O)Cn1nc(-c2ccc(C)cc2)c2cnc3ccc(CC)cc3c21 | 37% (active)
22 | O=C(C1CC2c3ccccc3C1c1ccccc12)N1CCOCC1 (stereo unspecified) | 86% (inactive)

Row | SMILES | survival
23 | CCN1CCN(c2cc(C)c3cc(NC(=O)c4cc(OC)c(OC)c(OC)c4)ccc3n2)CC1 | 78% (inactive)
24 | COc1cccc(Nc2nc3cc(Cl)c(Cl)cc3nc2-n2nc(C)cc2C)c1 | 98% (inactive)
25 | Cc1cc(C)c(C#N)c(SCC(=O)Nc2sc3c(c2C#N)CCC(C(C)(C)C)C3)n1 (stereo unspecified) | 75% (inactive)
26 | COc1ccc(NC(=O)c2sc3nc4c(cc3c2N)CN(Cc2ccccc2)CC4)cc1 | 96% (inactive)
27 | Cc1ccc(O)c(C(CC(=O)NCC2(c3ccccc3)CCCC2)c2ccccc2)c1 (stereo unspecified) | 82% (inactive)
28 | O=C(Nc1nc2c(Cl)cccc2s1)c1ccc(S(=O)(=O)N2CCc3ccccc32)cc1 | 69% (inactive)
29 | Cc1ccc(NC(=O)Cc2ccc(-n3c(C)nc4cccnc43)cc2)c(Cl)c1 | 107% (inactive)
30 | CCn1c(C(=O)NCCc2ccc(S(N)(=O)=O)cc2)cc2sc(Cl)cc21 | 71% (inactive)
31 | COCCCNC(=O)CSC1=Nc2ccccc2C2=NC(CCC(=O)NCc3ccccc3OC)C(=O)N12 (stereo unspecified) | 78% (inactive)
32 | CC(NC(=O)C1CCN(C(=O)N2CCOc3ccc(Cl)cc32)CC1)c1ccccc1 (stereo unspecified) | 50% (inactive)
33 | CCC(=O)Nc1nnc(S(=O)(=O)N2CCCCCC2)s1 | 89% (inactive)
34 | CCOC(=O)Cc1c(C)nc2c(-c3ccc(Cl)cc3)c(C(F)(F)F)nn2c1C | 63% (inactive)
35 | CCOc1ccc2c(c1)c(=O)c(C(=O)c1ccc(CC)cc1)cn2CC(=O)Nc1ccccc1C | 70% (inactive)
36 | CCCS(=O)(=O)N1CCCC(C(=O)NCCCOC)C1 (stereo unspecified) | 77% (inactive)
37 | COc1ccc(OCc2ccc(-c3nc(C#N)c(N4CCCCC4)o3)o2)cc1 | 42% (active)
38 | Cn1c(=O)c2c(nc(Oc3ccc(C#N)cc3)n2Cc2ccc(Cl)cc2Cl)n(C)c1=O | 106% (inactive)
39 | O=C(Nc1nnc(S(=O)(=O)N2CCCCCC2)s1)c1ccc(Br)cc1 | 60% (inactive)
40 | CCN(c1ccccc1)S(=O)(=O)c1ccc(F)c(C(=O)Nc2ccc(C)cc2)c1 | 100% (inactive)
41 | O=C(COCc1cc(-c2ccc(F)cc2)on1)Nc1cccc(Cl)c1Cl | 46% (active)
42 | Cc1ccc(CSc2nnc(-n3c(=O)c(C#N)cc4c(=O)n5cccc(C)c5nc43)s2)cc1 | 101% (inactive)
43 | Cc1ccc(C)c2c(N)c3c(nc12)CCCCC3 | 96% (inactive)
44 | CCCN1CCN(CCCNC(=O)c2cc3c(s2)-c2ccccc2OC3)CC1 | 85% (inactive)

Row | SMILES | survival
45 | CCC1CN(C(=O)NCc2cccc(OC)c2)c2cc(Cl)ccc2O1 (stereo unspecified) | 43% (active)
46 | O=C(CSC1=Nc2ccccc2C2=NC(Cc3ccccc3)C(=O)N12)Nc1ccccc1 (stereo unspecified) | 74% (inactive)
47 | Cc1ccc(S(=O)(=O)c2nc(-c3cccs3)oc2N2CCCCC2)cc1 | 39% (active)
48 | CCOc1cc(NC(=S)NCCCN2CCOCC2)c(OCC)cc1NC(=O)C1CC1 | 94% (inactive)
49 | COCCCNC(=O)CCC(=O)N1Cc2ccccc2Oc2ncccc21 | 84% (inactive)
50 | COc1ccc(NCc2cccn2-c2nnc(N3CCC(C)CC3)s2)c(OC)c1 | 73% (inactive)
51 | CCOc1cc(C#N)c(NC(=O)Cn2nnc(-c3ccc(C)cc3)n2)cc1OCC | 42% (active)
52 | CC(C)c1cnc2c(c1SCC(=O)Nc1cccc(F)c1)c(=O)n(C)c(=O)n2C | 81% (inactive)
53 | CCCCOc1ccc(C(=O)N(Cc2nc(-c3ccc(Cl)cc3)no2)C(C)C)cc1 | 59% (inactive)
54 | O=C(Nc1c(C(=O)Nc2ccccc2F)oc2ccccc12)c1cc2ccccc2o1 | 37% (active)
55 | O=C(NCCC1=CCCCC1)C1CCN(C(=O)N2CCOc3ccc(Cl)cc32)CC1 | 47% (active)
56 | CC(C)(C)OC(=O)N1CCC(c2nnc(SCc3ccccc3)o2)CC1 | 96% (inactive)
57 | CCS(=O)(=O)N1CCc2cc(C(=O)Nc3cccc(C)c3C)ccc21 | 80% (inactive)
58 | Cc1ccc(CNC(=O)CCCn2c(=O)c3ccccc3n(CC(=O)Nc3ccc(C)cc3)c2=O)cc1 | 89% (inactive)
59 | CCOC(=O)c1ccc(NC(=O)Cn2c(=O)cc(C)c3c(C)nn(-c4ccc(CC)cc4)c32)cc1 | 71% (inactive)
60 | COC(=O)c1ccccc1NC(=O)CCCS(=O)(=O)c1nc(-c2ccccc2OC)cc(C(F)(F)F)n1 | 87% (inactive)
61 | CCN1/C(=C2\C(=O)N(c3ccc(Cl)cc3)N=C2C)C=Cc2ccccc21 | 68% (inactive)
62 | COc1ccc(CCNC(=O)c2ccc3c(c2)N(Cc2cccc(Cl)c2)C(=O)c2ccccc2S3=O)cc1OC (stereo unspecified) | 94% (inactive)
63 | COc1ccc(C2Nc3ccccc3-c3nnc(SC)nc3O2)cc1C (stereo unspecified) | 67% (inactive)
64 | Cc1cc(C)cc(Nc2cc(-c3ccccc3)nc(C)n2)c1 | 8% (active)
65 | CCC(=O)N1CCc2cc(Br)cc(S(=O)(=O)NCc3cccc(OC)c3)c21 | 58% (inactive)
66 | CCCN1C(=O)C2(c3ccccc31)c1c(oc3ccc(F)cc3c1=O)C(=O)N2CCCOC(C)C (stereo unspecified) | 93% (inactive)
